Laboratory results: PubChem BioAssay (EPA / NIEHS)
Calls of active or inactive are those of the source. Rule for the calls: active = hit-call score of the fitted dose curve at least 0.9, where 1 is the maximum; inactive = score below 0.9.

Tests used:
Conditions in all cases: mRNA level, 48 h; actives raise or lower the signal
[1] = read-out: Bcl-2 (BID) gene, BID (gene 637); assay: LTEA_HepaRG_BID: Life Technologies and Expression Analysis (LTEA) Assay for Bcl-2 (BID) gene using HepaRG (AID 2283476)
Method in brief: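 Duplicate 48 h treatments of HepaRG cells in serum-free induction medium spanned 100 uM downward in half-log steps, 0.5% DMSO. Transcript change quantified by qRT-PCR against three housekeeping genes, fitted up or down versus DMSO.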

[2] = read-out: Caspase-3 (Homo sapiens) (UniProt P42574); assay: LTEA_HepaRG_CASP3: Life Technologies and Expression Analysis (LTEA) Assay for cysteine-aspartic acid protease (CASP3) using HepaRG (AID 2283477)
Method in brief: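 Read-out is CASP3 mRNA level by TaqMan qRT-PCR in human HepaRG cells after 48 h chemical exposure. Eight half-log concentrations topping at 100 uM were tested in 0.5% DMSO; gain or loss was fitted relative to DMSO.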

[3] = read-out: Cytochrome P450 (CYP24A1), CYP24A1 (gene 1591); assay: LTEA_HepaRG_CYP24A1: Life Technologies and Expression Analysis (LTEA) Assay for Cytochrome P450 (CYP24A1) using HepaRG (AID 2283478)
Method in brief: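 HepaRG, 48 h chemical exposure, 8-pt half-log CRC from 100 uM, 0.5% DMSO vehicle, duplicates. Endpoint: CYP24A1 mRNA by Fluidigm TaqMan qRT-PCR, normalized ACTB/GAPDH/POLR2A; gain/loss fit vs DMSO.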

[4] = read-out: Cytochrome P450 (CYP1A2), CYP1A2 (gene 1544); assay: LTEA_HepaRG_CYP1A2: Life Technologies and Expression Analysis (LTEA) Assay for Cytochrome P450 (CYP1A2) using HepaRG (AID 2283479)
Method in brief: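 CYP1A2 transcript induction or loss, quantified by Fluidigm qRT-PCR against three housekeeping genes, was fitted bidirectionally against 0.5% DMSO controls. Human HepaRG cells received eight half-log concentrations from 100 uM over 48 h.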

[5] = read-out: cysteine-aspartic acid protease (CASP8), CASP8 (gene 841); assay: LTEA_HepaRG_CASP8: Life Technologies and Expression Analysis (LTEA) Assay for cysteine-aspartic acid protease (CASP8) using HepaRG (AID 2283480)
Method in brief: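 Concentration-response in duplicate up to 100 uM (half-log steps, 0.5% DMSO) on differentiated HepaRG cultures for 48 h. Expression change of CASP8 mRNA is determined by TaqMan qRT-PCR with housekeeping-gene normalization.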

[6] = read-out: Cytochrome P450 (CYP2B6), CYP2B6 (gene 1555); assay: LTEA_HepaRG_CYP2B6: Life Technologies and Expression Analysis (LTEA) Assay for Cytochrome P450 (CYP2B6) using HepaRG (AID 2283481)
Method in brief: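 HepaRG cells plated 48 h, switched to serum-free induction medium, then dosed 48 h (8 points, half-log from 100 uM, 0.5% DMSO). RNA isolated; CYP2B6 expression measured by qRT-PCR; gain or loss fitted relative to DMSO.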

[7] = read-out: Cytochrome P450 2C19 (Homo sapiens) (UniProt P33261); assay: LTEA_HepaRG_CYP2C19: Life Technologies and Expression Analysis (LTEA) Assay for CYP2C19 using HepaRG (AID 2283482)
Method in brief: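 Transcript levels of CYP2C19 were quantified by qRT-PCR after HepaRG cells were treated for 48 hours with test chemicals up to 100 uM (eight half-log concentrations, 0.5% DMSO vehicle). Gain or loss of signal was fitted relative to DMSO.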

[8] = read-out: CYP2C8 (gene 1558); assay: LTEA_HepaRG_CYP2C8: Life Technologies and Expression Analysis (LTEA) Assay for CYP2C8 using HepaRG (AID 2283483)
Method in brief: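 This is a transcriptional endpoint in HepaRG cultures: 48 h exposure, highest concentration 100 uM. CYP2C8 mRNA is quantified by TaqMan qRT-PCR.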

[9] = read-out: CYP2C9 (gene 1559); assay: LTEA_HepaRG_CYP2C9: Life Technologies and Expression Analysis (LTEA) Assay for CYP2C9 using HepaRG (AID 2283484)
Method in brief: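 Eight-point concentration-response (highest 100 uM, half-log dilutions) in HepaRG cells for 48 h; CYP2C9 expression by qRT-PCR normalized to ACTB, GAPDH, POLR2A. Bidirectional fit, DMSO baseline.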

[10] = read-out: CYP2E1 (gene 1571); assay: LTEA_HepaRG_CYP2E1: Life Technologies and Expression Analysis (LTEA) Assay for CYP2E1 using HepaRG (AID 2283485)
Method in brief: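 CYP2E1 transcript measured by Fluidigm qRT-PCR against three housekeeping genes in human HepaRG cells treated 48 h (top 100 uM, half-log steps, 0.5% DMSO vehicle). Gain or loss fitted relative to DMSO baseline.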

[11] = read-out: CYP4A11 (gene 1579); assay: LTEA_HepaRG_CYP4A11: Life Technologies and Expression Analysis (LTEA) Assay for CYP4A11 using HepaRG (AID 2283486)
Method in brief: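 HepaRG, 48 h chem exposure, 8 conc (100 uM top, half-log), 0.5% DMSO vehicle; qRT-PCR readout, housekeeping-gene normalized; bidirectional curve fit vs DMSO baseline.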

[12] = read-out: Cytochrome P450 3A4 (Homo sapiens) (UniProt P08684); assay: LTEA_HepaRG_CYP3A4: Life Technologies and Expression Analysis (LTEA) Assay for CYP3A4 using HepaRG (AID 2283487)
Method in brief: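 CYP3A4 transcript measured by TaqMan qRT-PCR and normalized to three housekeeping genes after 48 h chemical exposure of human HepaRG cells. Top concentration 100 uM, half-log steps, 0.5% DMSO vehicle; gain or loss fitted against DMSO baseline.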

[13] = read-out: DNA damage-inducible transcript 3 (DDIT3), DDIT3 (gene 1649); assay: LTEA_HepaRG_DDIT3: Life Technologies and Expression Analysis (LTEA) Assay for DNA damage-inducible transcript 3 (DDIT3) using HepaRG (AID 2283488)
Method in brief: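 DDIT3 transcript was quantified by qRT-PCR with ACTB/GAPDH/POLR2A normalization after 48 h chemical treatment of differentiated HepaRG cells in 0.5% DMSO. Dosing was eight-point, half-log, top 100 uM, duplicate wells. Curves fitted bidirectionally versus DMSO.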

[14] = read-out: Pro-epidermal growth factor (Homo sapiens) (UniProt P01133); assay: LTEA_HepaRG_EGF: Life Technologies and Expression Analysis (LTEA) Assay for Epidermal growth factor (EGF) using HepaRG (AID 2283489)
Method in brief: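 HepaRG, 48 h dosing, 100 uM top, half-log x8, 0.5% DMSO. Readout: TaqMan qRT-PCR (Fluidigm array), housekeeping-normalized. Gain or loss of signal fit vs DMSO.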

[15] = read-out: Early growth response protein 1 (EGR1) transcription factor, EGR1 (gene 1958); assay: LTEA_HepaRG_EGR1: Life Technologies and Expression Analysis (LTEA) Assay for Early growth response protein 1 (EGR1) transcription factor using HepaRG (AID 2283490)
Method in brief: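 EGR1 expression change in human HepaRG after 48 h chemical exposure, assessed by housekeeping-normalized qRT-PCR; concentration-response up to 100 uM, fitted in both directions against DMSO controls.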

[16] = read-out: Ezrin (EZR), EZR (gene 7430); assay: LTEA_HepaRG_EZR: Life Technologies and Expression Analysis (LTEA) Assay for Ezrin (EZR) using HepaRG (AID 2283491)
Method in brief: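 HepaRG, 48 h chemical exposure, 8-pt half-log series from 100 uM, 0.5% DMSO vehicle, duplicates. Read-out: EZR mRNA by TaqMan qRT-PCR (Fluidigm array), housekeeping-normalized; bidirectional curve fit vs DMSO baseline.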

[17] = read-out: Cytochrome P450 3A7 (Homo sapiens) (UniProt P24462); assay: LTEA_HepaRG_CYP3A7: Life Technologies and Expression Analysis (LTEA) Assay for CYP3A7 using HepaRG (AID 2283492)
Method in brief: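 Human HepaRG liver cells, 48 h post-plating, switched to serum-free induction medium and exposed in duplicate for 48 h. Dosing: 100 uM top, half-log dilutions, 8 points, 0.5% DMSO vehicle. Read-out: CYP3A7 mRNA, gain or loss fitted against DMSO baseline.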

[18] = read-out: CYP3A5 (gene 1577); assay: LTEA_HepaRG_CYP3A5: Life Technologies and Expression Analysis (LTEA) Assay for CYP3A5 using HepaRG (AID 2283493)
Method in brief: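 mRNA levels were quantified by qRT-PCR on Fluidigm arrays and normalized to three housekeeping genes. Differentiated HepaRG cells received 48 h exposure (top 100 uM, half-log steps, 0.5% DMSO vehicle, duplicate); bidirectional fitting versus DMSO.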

[19] = read-out: Cytochrome P450 4A22 (Homo sapiens) (UniProt Q5TCH4); assay: LTEA_HepaRG_CYP4A22: Life Technologies and Expression Analysis (LTEA) Assay for Cytochrome P450 4A22 (CYP4A22) using HepaRG (AID 2283495)
Method in brief: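 Readout is CYP4A22 transcript induction or loss, quantified by qRT-PCR and normalized to ACTB, GAPDH and POLR2A. Human HepaRG cells receive test chemicals for 48 h at eight half-log concentrations from 100 uM in 0.5% DMSO.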

[20] = read-out: Cytochrome P450 7A1 (Homo sapiens) (UniProt P22680); assay: LTEA_HepaRG_CYP7A1: Life Technologies and Expression Analysis (LTEA) Assay for Cytochrome P450 7A1 (CYP7A1) using HepaRG (AID 2283496)
Method in brief: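 HepaRG, 48 h exposure, 8-pt half-log series from 100 uM, 0.5% DMSO vehicle, duplicates. Readout: TaqMan qRT-PCR mRNA vs three housekeeping genes; bidirectional curve fit against DMSO baseline.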

Measured: AC50

Chain of Caspase-3 (Homo sapiens) (P42574 whole entry, looked up): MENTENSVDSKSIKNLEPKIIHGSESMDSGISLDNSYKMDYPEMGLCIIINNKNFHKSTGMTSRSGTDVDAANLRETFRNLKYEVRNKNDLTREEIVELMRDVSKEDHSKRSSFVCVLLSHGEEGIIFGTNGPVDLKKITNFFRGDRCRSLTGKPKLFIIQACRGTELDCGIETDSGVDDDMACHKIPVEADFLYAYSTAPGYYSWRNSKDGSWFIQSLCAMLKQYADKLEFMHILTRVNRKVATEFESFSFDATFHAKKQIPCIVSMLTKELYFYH
Chain of Cytochrome P450 3A4 (Homo sapiens) (P08684 whole entry, looked up): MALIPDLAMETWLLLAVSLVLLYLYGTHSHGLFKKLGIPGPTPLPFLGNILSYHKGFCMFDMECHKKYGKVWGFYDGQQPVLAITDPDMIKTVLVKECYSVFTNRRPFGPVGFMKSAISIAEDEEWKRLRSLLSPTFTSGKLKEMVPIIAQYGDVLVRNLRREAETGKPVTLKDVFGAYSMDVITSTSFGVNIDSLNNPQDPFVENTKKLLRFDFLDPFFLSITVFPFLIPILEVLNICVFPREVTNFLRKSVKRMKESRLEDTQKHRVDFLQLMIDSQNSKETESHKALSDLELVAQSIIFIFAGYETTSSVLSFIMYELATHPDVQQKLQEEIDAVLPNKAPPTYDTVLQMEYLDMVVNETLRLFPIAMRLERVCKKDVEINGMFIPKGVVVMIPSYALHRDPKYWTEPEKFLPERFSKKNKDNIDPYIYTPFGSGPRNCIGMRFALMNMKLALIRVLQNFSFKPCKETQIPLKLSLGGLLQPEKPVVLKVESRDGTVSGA
Chain of Cytochrome P450 3A7 (Homo sapiens) (P24462 whole entry, looked up): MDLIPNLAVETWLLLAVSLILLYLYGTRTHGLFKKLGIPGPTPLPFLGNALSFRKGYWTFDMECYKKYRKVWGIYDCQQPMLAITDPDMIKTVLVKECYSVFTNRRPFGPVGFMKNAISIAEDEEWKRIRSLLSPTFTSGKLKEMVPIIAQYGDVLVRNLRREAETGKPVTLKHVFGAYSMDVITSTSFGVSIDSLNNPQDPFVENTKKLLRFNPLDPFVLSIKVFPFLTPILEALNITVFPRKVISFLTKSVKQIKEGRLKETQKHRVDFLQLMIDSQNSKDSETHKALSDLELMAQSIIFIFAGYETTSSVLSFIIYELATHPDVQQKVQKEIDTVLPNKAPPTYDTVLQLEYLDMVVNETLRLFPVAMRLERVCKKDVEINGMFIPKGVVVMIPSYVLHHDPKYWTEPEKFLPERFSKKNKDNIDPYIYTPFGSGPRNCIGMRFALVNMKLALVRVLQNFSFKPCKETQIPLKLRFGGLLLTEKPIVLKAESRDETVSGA
Chain of Cytochrome P450 2C19 (Homo sapiens) (P33261 whole entry, looked up): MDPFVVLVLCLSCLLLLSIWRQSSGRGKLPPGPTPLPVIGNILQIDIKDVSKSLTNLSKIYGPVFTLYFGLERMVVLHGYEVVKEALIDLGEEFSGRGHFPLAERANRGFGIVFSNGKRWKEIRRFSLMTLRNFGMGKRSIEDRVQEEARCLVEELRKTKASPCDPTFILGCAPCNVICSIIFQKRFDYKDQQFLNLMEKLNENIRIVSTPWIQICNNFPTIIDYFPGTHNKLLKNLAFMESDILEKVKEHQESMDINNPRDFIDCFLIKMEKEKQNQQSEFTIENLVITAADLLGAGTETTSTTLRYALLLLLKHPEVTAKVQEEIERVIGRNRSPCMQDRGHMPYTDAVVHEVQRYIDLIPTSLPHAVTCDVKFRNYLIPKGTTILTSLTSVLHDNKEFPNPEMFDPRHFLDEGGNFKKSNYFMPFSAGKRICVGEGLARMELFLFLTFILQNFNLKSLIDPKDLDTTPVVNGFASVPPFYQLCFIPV

O=C(CCl)c1ccccc1
active: [6] 50 µM
inactive: [1] | [2] | [3] | [4] | [5] | [7] | [8] | [9] | [10] | [11] | [12] | [13] | [14] | [15] | [16] | [17] | [18] | [19] | [20]

N#CCCCCC#N
inactive: [1] | [2] | [3] | [4] | [5] | [7] | [8] | [9] | [10] | [11] | [12] | [13] | [14] | [15] | [16] | [17] | [18] | [19] | [20]
active: [6] 50 µM

O=[N+]([O-])c1ccc(Cl)cc1
inactive: [1] | [2] | [3] | [4] | [5] | [6] | [7] | [8] | [9] | [10] | [11] | [12] | [13] | [14] | [15] | [16] | [17] | [18] | [19] | [20]
